Screens deposited in PubChem BioAssay by several laboratories.
Mcl1 Bid PPI = disrupts binding of human Mcl-1 to Bid peptide. TR-FRET Mcl-1/Bid-Dy647 peptide binding, 1536-well. inhibition, % at 21.7 µM. 220,000 tested, 0.97% active. AID 1021;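 active means compounds that cut the binding signal by more than half at the single screening dose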;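 further: His-tagged Mcl-1 with europium anti-His antibody binding Bid BH3 peptide; 0% = Mcl-1 plus peptide wells and 100% = peptide-only wells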
Target sequence (Q07820 whole entry, looked up): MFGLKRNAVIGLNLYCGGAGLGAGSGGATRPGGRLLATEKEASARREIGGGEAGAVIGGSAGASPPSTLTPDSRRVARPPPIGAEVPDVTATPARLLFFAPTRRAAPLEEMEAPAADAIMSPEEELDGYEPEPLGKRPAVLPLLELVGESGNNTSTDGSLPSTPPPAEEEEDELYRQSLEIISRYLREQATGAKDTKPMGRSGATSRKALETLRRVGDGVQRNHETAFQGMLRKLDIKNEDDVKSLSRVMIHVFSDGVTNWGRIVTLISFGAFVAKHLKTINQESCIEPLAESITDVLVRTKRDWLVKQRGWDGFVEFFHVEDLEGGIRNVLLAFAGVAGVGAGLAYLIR
eIF4E 4G PPI = inhibitors of eIF4E and eIF4G interaction in translation initiation. P63073+Q04637. TR-FRET eIF4E-eIF4GI(517-606) binding, 2 h. inhibition, % at 21.7 µM. 220,000 tested, 0.37% active. AID 782;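 active means inhibition above about 30%, limit read from the data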;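 further: 0% = full FRET control wells and 100% = background wells lacking eIF4GI fragment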
Mcl-1 Bim block = human Bim-Mcl-1 interaction inhibition | Bead-based flow cytometry, Bim peptide-Mcl-1 binding | AID 1009 | 190,000 tested, 0.1% active | inhibition, % at 10 µM | Q07820; in the data active means inhibition above about 40%;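 further: 0% = no compound tracer wells and 100% = peptide blocker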
Mcl1 Noxa PPI = disrupts binding of human Mcl-1 to Noxa peptide; Q07820; TR-FRET Mcl-1/Noxa peptide binding, 2 h; inhibition, % at 21.7 µM; 220,000 tested, 1.5% active; AID 1022;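 active means compounds that cut the protein-peptide binding signal by more than 50% relative to plate controls in a single-dose test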;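 further: His-tagged Mcl-1 with rhodamine Noxa BH3 peptide and terbium anti-His antibody; 0% = Mcl-1 plus Noxa peptide wells and 100% = peptide-only wells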
14-3-3 Bad PPI = disrupts binding of bovine 14-3-3 zeta to phospho-Bad peptide | P63103 | TR-FRET 14-3-3zeta/Dy647-pBad peptide displacement, 1 h | inhibition, % at 21.7 µM | 220,000 tested, 0.71% active | AID 781;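 active means inhibition above about 70%, limit read from the data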;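 further: 0% = full 14-3-3 plus peptide FRET controls and 100% = background without 14-3-3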
Target sequence (P63103 whole entry, looked up): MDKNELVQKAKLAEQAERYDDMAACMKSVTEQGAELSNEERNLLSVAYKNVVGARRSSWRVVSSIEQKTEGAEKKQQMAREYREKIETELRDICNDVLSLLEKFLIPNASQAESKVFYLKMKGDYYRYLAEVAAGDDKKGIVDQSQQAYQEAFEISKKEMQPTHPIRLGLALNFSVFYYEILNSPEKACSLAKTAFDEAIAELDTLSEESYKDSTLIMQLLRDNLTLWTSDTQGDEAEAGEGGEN
Pf gamet viab = P. falciparum stage V gametocyte viability inhibition. inhibition, % at 10.9 µM. P. falciparum stage V gametocytes, ATP luminescence, 24 h. 150,000 tested, 0.065% active;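 active means inhibition above the mean plus 3 SD of compounds within the control limits, set per campaign, cut at about 38% in these data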;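 further: 0% = DMSO wells and 100% = medium only without gametocytes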
* marks the source's active call; other numbers are inactive results; · = no result given; [ ] = another dose, or the depositor's remark. Hits are enriched below; roughly 2.7% of the tested compounds scored in any of these assays.

SMILES | Mcl1 Bid PPI | eIF4E 4G PPI | Mcl-1 Bim block | Mcl1 Noxa PPI | 14-3-3 Bad PPI | Pf gamet viab
CCCCN1C2=C(C(=O)CCC2)C(c2ccc(Cl)c(Cl)c2)C2=C1c1ccccc1C2=O (configuration not stated) | -28.4 | 2.4 | 4.0 | 10.7 | 0.2 | ·
O=c1c2ccccc2nc(/C=C/c2cccnc2)n1Cc1ccccc1 | 91.1* | 91.8* | 2.0 | 31.1 | 94.3* | 9.8
O=C(Nc1cccnc1)c1cccc(-c2cc3ccccc3oc2=O)c1 | 56.9* | 6.7 | -1.0 | 27.6 | 77.8* | 5.2
COc1ccc(/C=N/NC(=O)c2ccc(COc3cccc4cccnc34)cc2)cc1O | -43.9 | -4.9 | · | 50.7* | -4.9 | -9.2
c1csc(CNCCCN2CCOCC2)c1 | 6.0 | 2.3 | -5.0 | 16.7 | 8.3 | ·
CC(C)c1ccc(CNc2nc3nc4c(c(=O)n3[nH]2)CCC4)cc1 | 8.3 | -4.3 | 0.0 | 36.0 | 35.1 | 5.8
CC(C)CC(NC(=O)C1CCCCC1)C(=O)N1CCN(c2ccccn2)CC1 (configuration not stated) | -32.6 | 2.3 | 0.0 | -13.5 | -0.5 | ·
O=C(Cc1c[nH]c2ccccc12)OCC(=O)c1ccccc1 | -31.9 | 2.3 | 0.0 | -16.0 | -5.6 | ·
O=C(/C=C/c1ccccc1)NC(=S)Nc1ncccn1 | -76.0 | 19.3 | · | 68.1* | 19.3 | ·
CCN1CCN(CCCOc2ccccc2-c2ccccc2)CC1 | 48.9 | 2.8 | 0.0 | 3.7 | 70.5* | -10.6
COc1ccccc1N1C(=O)C2ON(c3ccccc3)C(c3ccc(N(C)C)cc3)C2C1=O (configuration not stated) | -5.7 | -3.1 | 11.0 | 77.7* | 2.9 | ·
COc1ccc(NC(=O)c2ccc(-c3ccc([N+](=O)[O-])cc3)o2)cc1 | 2.0 | 7.8 | 0.0 | 50.6* | 16.7 | -13.1
CCOP(=O)(O)c1ccccc1OCCOCCOc1ccccc1P(=O)(O)OCC | 29.5 | -2.4 | -1.0 | 53.5* | 30.6 | ·
CCCS(=O)(=O)Nc1c(OC)ccc2c1c(C(=O)OCC)c(C)n2C | -15.2 | 11.5 | -2.0 | 36.1 | 4.7 | ·
CCOC(=O)NC(=O)COC(=O)c1ccc(Sc2ncn[nH]2)c([N+](=O)[O-])c1 | -19.5 | -2.8 | -2.0 | -18.8 | 5.6 | 0.1
C#CCOCCOCCOCCNc1nc(N2CCN(C(=O)[C@H](CCC(=O)O)n3cc(C(N)Cc4ccc(O)cc4)nn3)CC2)nc(N2CCN(C(=O)[C@H](CCC(=O)O)n3cc(C(N)CC(C)C)nn3)CC2)n1 (some centres not stated) | 59.8* | 2.7 | -4.0 | 36.1 | 42.6 | ·
O=C(NCCCN1CCOCC1)c1ccccc1 | 22.7 | 0.9 | 3.0 | 14.0 | 80.7* | ·
CN(C)N1C(N)=C(C#N)C(c2cccnc2)C2=C1CC(C)(C)CC2=O (configuration not stated) | 61.7* | 2.9 | -4.0 | 21.8 | -15.3 | -4.5
O=C(Nc1nc2ccccc2s1)C1CC(=O)N(c2ccc(Br)cc2)C1 (configuration not stated) | 21.5 | 2.3 | -2.0 | 11.0 | 0.5 | -36.0
O=C(NCCO)c1ccc(Cl)c(Cl)c1 | -6.8 | -0.5 | 0.0 | 13.5 | -0.8 | -7.4
Cc1[nH]c(=O)[nH]c(=O)c1S(=O)(=O)NCCc1ccc(S(N)(=O)=O)cc1 | -13.9 | -2.1 | 0.0 | 58.1* | -11.7 | -1.6
COC(=O)CSc1nc(C)c(C)c(C)c1C(N)=O | 70.0* | 1.6 | 0.0 | 24.6 | -3.0 | -9.6
CCN(CC)c1ccc(C(=O)N/N=C/c2ccccc2OC(F)F)cc1 | -35.3 | -2.5 | -2.0 | 3.9 | -14.7 | -13.1
c1ccc(Nc2cccc3c(Nc4ccccc4)cccc23)cc1 | 5.5 | -7.3 | · | 50.5* | 5.7 | 0.6
CC1(C)CC(=O)C2=C(C1)N(c1ccccc1)C(N)=C(C#N)C2c1cccnc1 (configuration not stated) | -33.6 | -1.3 | 2.0 | 0.5 | -5.7 | -1.3
SMILES | Mcl1 Bid PPI | eIF4E 4G PPI | Mcl-1 Bim block | Mcl1 Noxa PPI | 14-3-3 Bad PPI | Pf gamet viab
CCc1ccc(NC(=O)c2c(C(=O)Nc3ccccc3)sc3nc(C)cc(=O)n23)cc1 | -40.9 | -3.1 | -1.0 | 4.5 | -10.2 | 17.2
O=C(CC1Sc2ccccc2NC1=O)OCc1cc(=O)oc2cc(O)ccc12 (configuration not stated) | -95.9 | 15.1 | -2.0 | 95.0* | -14.5 | -1.5
CO/N=C/CC(=O)c1cnc(-c2ccccc2)s1 | -4.3 | 0.3 | 0.0 | 10.8 | -10.3 | 11.9
COc1cccc(/C=N/NC(=O)COc2cccc3cccnc23)c1O | -38.3 | -1.9 | -1.0 | 21.6 | -25.3 | 13.0
CCOc1cc(/C=N/NC(=O)C(N)=O)cc(Br)c1O | -46.5 | -6.8 | 2.0 | 48.4 | 15.2 | ·
CCOC(=O)c1c(C)oc2cc(Br)c(OC(=O)N3CCOCC3)cc12 | 92.3* | -9.4 | -1.0 | -2.2 | 3.6 | ·
CC(=O)N1CC(=O)N=C1SCC(=O)Nc1nc(C)c(-c2ccccc2)s1 | -32.1 | -1.8 | -2.0 | 7.6 | -15.2 | ·
c1csc(Cc2nn3c(-c4n[nH]c5c4CCC5)nnc3s2)c1 | -16.6 | -9.2 | 2.0 | 54.0* | 0.2 | -6.4
COc1ccc(-c2cc(C(F)(F)F)nc(SCC(=O)N3CCOCC3)n2)cc1OC | -4.1 | 11.4 | 0.0 | 3.4 | -8.4 | ·
CCOC(=O)c1c(CN2CCN(C)CC2)oc2ccc(O)cc12 | 21.0 | -1.0 | -1.0 | 20.1 | 74.7* | -9.5
O=c1oc2ccccc2cc1-c1csc(Nc2nc3c(F)cccc3s2)n1 | 33.5 | 18.4 | -4.0 | 69.8* | 26.9 | 34.5
COc1cc2c3c(c1)c(C1=NC(=S)NC1=O)c(O)n3C(C)(C)C=C2C | 6.5 | -3.5 | -3.0 | 21.6 | 7.4 | 18.8
COc1cc(C(=O)NC2CCCc3ccccc32)ccc1OCC(=O)Nc1ccc(F)cc1 (configuration not stated) | 0.5 | -0.8 | -2.0 | 14.7 | -4.7 | 17.4
COc1ccc(CC(=O)NC2CC(C)(C)NC(C)(C)C2)cc1 | -8.7 | -0.1 | 2.0 | -3.4 | -2.8 | ·
COCCCNC(=O)/C(C#N)=C/c1ccc(OCC(=O)O)c(OC)c1 | 32.2 | 24.3 | 1.0 | 99.6* | 25.6 | -4.5
CS(=O)(=O)c1nc2ccccc2n1Cc1ccccc1 | 2.0 | 0.1 | 0.0 | -0.7 | 19.7 | -13.9
CN1CCN(C(=S)NC(=O)c2ccc(Cl)cc2)CC1 | -32.6 | 15.3 | -2.0 | 67.7* | 24.1 | ·
COc1ccc(-n2c(=O)c3c4c(sc3n3c(=S)[nH]nc23)CCC4)cc1 | -32.5 | 23.3 | · | 9.1 | -7.5 | 18.0
COc1ccc(-c2nnc(SCC(=O)NC(=O)NCc3ccccc3)o2)cc1 | -8.3 | -10.2 | 0.0 | -3.8 | 4.6 | ·
O=C(c1ccc(-c2cc3ccccc3oc2=O)cc1)N1CCN(c2ccc(Cl)cc2[N+](=O)[O-])CC1 | -30.7 | 21.9 | -5.0 | 5.3 | 2.8 | 20.4
Cc1ccc(Nc2cc(-n3cccn3)ncn2)c(C)c1 | -18.4 | 3.5 | -3.0 | 6.7 | 11.1 | 11.0
O=[N+]([O-])c1cccc(N/N=C/c2cccc3ccccc23)c1 | -12.6 | -1.2 | -2.0 | 58.6* | 10.6 | 16.9
